The supplement of paper PMC12339681
Structures can show the parent of a compound that is named as a salt.

Test system: PBMC-derived induced microglia-like cells (piMGLC)
Assay: synaptosome phagocytic index relative to DMSO control (fraction of DMSO); higher = more phagocytosis
Conditions: concentration: 10 uM (2 uM for compounds listed in Table S2); pretreatment time: 24 h; assay time: 3 h

Compound | synaptosome phagocytic index
Cc1ccc(C(=O)NCCCCCC(=O)Nc2ccccc2N)cc1 | 0.694
C.CN(C)C(=O)c1cc2cnc(Nc3ccc(N4CCNCC4)cn3)nc2n1C1CCCC1 [Ribociclib_succinate_hydrate] | 0.195
CCN1CCN(C(=O)N[C@@H](C(=O)N[C@@H]2C(=O)N3[C@@H]2SC(C)(C)[C@@H]3C(=O)O)c2ccccc2)C(=O)C1=O [Piperacillin_(sodium)] | 1.13
NC[C@H]1CC[C@H](C(=O)O)CC1 [Tranexamic_acid] | 0.927
OCCOCCN1CCN(C2=Nc3ccccc3Sc3ccccc32)CC1 [Quetiapine] | 0.906
O=C1Nc2ccc(Cl)cc2[C@@](C#CC2CC2)(C(F)(F)F)O1 [Efavirenz] | 0.473
C[C@H]1COCCN1c1nc(-c2cnc(N)cc2C(F)F)nc(N2CCOCC2)n1 | 0.366
O=C1N=C(O)NC1(c1ccccc1)c1ccccc1 [Phenytoin_(sodium)] | 0.725
CCN(CC)C(=O)C1(c2ccccc2)CC1CN (stereo not drawn) [Milnacipran_(hydrochloride)] | 1.35
COC(=O)N[C@H](C(=O)N[C@@H](Cc1ccccc1)[C@@H](O)CN(Cc1ccc(-c2ccccn2)cc1)NC(=O)[C@@H](NC(=O)OC)C(C)(C)C)C(C)(C)C [Atazanavir_(sulfate)] | 0.81
CCCCOc1ccc(C(=O)CCN2CCCCC2)cc1 [Dyclonine_(hydrochloride)] | 0.68
COC1(c2sc3c(N4CCOCC4)nc(-c4cnc(N)nc4)nc3c2C)COC1 | 0.384
CC1=C(/C=C/C(C)=C/C=C/C(C)=C/C(=O)O)C(C)(C)CCC1 [Retinoic_acid] | 0.339
